A selection: hits, their analogues and other compounds. The true share with any hit is near 4.6%.
D1 ag = Allosteric Agonists of the Human D1 Dopamine Receptor: qHTS; D(1A) dopamine receptor (Homo sapiens), P21728; HEK293 T-REx D1 cells, calcium flux, agonist mode; activation, % at 2 µM; actives 1% (n = 360,000); also: 0% is about no effect
Target sequence (P21728 whole entry, looked up): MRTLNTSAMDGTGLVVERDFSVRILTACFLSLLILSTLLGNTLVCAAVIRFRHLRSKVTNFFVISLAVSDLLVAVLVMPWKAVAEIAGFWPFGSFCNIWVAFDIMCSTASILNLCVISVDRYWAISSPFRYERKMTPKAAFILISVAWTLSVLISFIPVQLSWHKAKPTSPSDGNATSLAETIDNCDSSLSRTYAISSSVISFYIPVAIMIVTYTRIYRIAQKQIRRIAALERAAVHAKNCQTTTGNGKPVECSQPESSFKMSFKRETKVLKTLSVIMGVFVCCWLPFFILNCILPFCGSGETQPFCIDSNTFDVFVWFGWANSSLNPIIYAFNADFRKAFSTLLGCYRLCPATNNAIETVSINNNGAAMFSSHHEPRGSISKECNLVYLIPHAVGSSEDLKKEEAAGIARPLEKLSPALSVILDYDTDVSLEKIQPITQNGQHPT
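Agonism was scored from calcium flux recorded over 180 s (1 read/s) after pintool compound addition, following a 10-cycle baseline. Cells were inducible force-coupled HEK293 TREx D1, plated overnight at 30 C and loaded with no-wash calcium dye.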
D1 antag = Antagonist of Human D 1 Dopamine Receptor: qHTS; AID 504652, 2011; actives 3.2% (n = 360,000); HEK293 TREx D1 cells, calcium flux, dopamine EC80; hits give low values; D(1A) dopamine receptor (Homo sapiens), P21728; activity change, negative = inhibition, % at 10 µM; in the data active = activity change below about -30%; also: % is scaled to controls: 0 for no effect and ±100 for the full control effect
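Cells carrying a force-coupled, tetracycline-inducible human D1 receptor report calcium flux. Each well gets a 10 s baseline, compound with 180 s monitoring, then an EC80 dopamine stimulus with a second 180 s kinetic read.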
TRHR ag = qHTS for Small Molecule Agonists and Allosteric Enhancers of Human TRH Receptor: Primary Screen for Agonists | Thyrotropin-releasing hormone receptor (Homo sapiens), P34981 | TRHR cells, calcium flux fluo-8, FDSS agonist mode | activation, % at 2 µM | actives 0.18% (n = 360,000); also: 0% is about no effect
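Fluo-8-loaded TRHR cells; 10 s baseline, compound added, kinetic Ca2+ fluorescence read 1/s, agonist mode.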
D1 PAM = Potentiators of Human D1 Dopamine Receptor: qHTS. HEK293 TREx D1 cells, calcium flux, dopamine EC20 potentiation. potentiation, % at 10 µM. D(1A) dopamine receptor (Homo sapiens), P21728. actives 0.036% (n = 360,000); in the data active = potentiation above about 30%; also: 0% is about no effect
TRHR PAM = qHTS for Small Molecule Agonists and Allosteric Enhancers of Human TRH Receptor: Primary Screen for Enhancers | Thyrotropin-releasing hormone receptor (Homo sapiens), P34981 | enhancement, % at 2 µM | TRHR cells, fluo-8 calcium fluorescence, EC20 TRH enhancement | actives 0.66% (n = 360,000); in the data active = enhancement above about 30%; also: 0% is about no effect
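Enhancer read-out: after compound pinning and an initial kinetic agonist-mode read, an EC20 of TRH (10 nM final) was injected and fluo-8 calcium signal (Ex 480/Em 530) followed at 1 s/cycle for 100 cycles in TRHR-expressing cells.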
The depositor's hits bear a star. Rule as the data show it, unless noted: active = activation above about 30%; inactive = the rest.

Screening COc1ccc(CC(=O)Nc2ccc3c(C(F)(F)F)cc(=O)oc3c2)cc1OC returned D1 ag -0.7, D1 antag 13.4, TRHR ag -1.2, D1 PAM -7.5 and TRHR PAM -4.9.
Screening CC1CCC/C=C/C2CC(O)CC2C(O)/C=C/C(=O)O1 (stereo not given) returned D1 ag 4.3, D1 antag -6.6, TRHR ag 1.5, D1 PAM 4.3 and TRHR PAM 5.8.
Screening O=C(C1CCCN(S(=O)(=O)c2cccc3nsnc23)C1)N1CCC2(CC1)OCCO2 (stereo not given) returned D1 ag -0.1, D1 antag -35.6*, TRHR ag 0.9, D1 PAM 9.1 and TRHR PAM 1.7.
O=C(c1ccc(N2CC3CC(C2)c2cccc(=O)n2C3)c([N+](=O)[O-])c1)N1CCCC1 (stereo not given) was read as D1 ag 3.5, D1 antag -35.2*, TRHR ag 0.6, D1 PAM -2.5 and TRHR PAM 6.1.
For NC(N)=N/N=C/c1ccc(N(c2ccccc2)c2ccccc2)cc1 the results were D1 ag 16.8, D1 antag 85.5, TRHR ag 0.7, D1 PAM 15.3 and TRHR PAM 11.1.
Screening COc1ccccc1CCNCc1ccc(OC)c(OC)c1OC returned D1 ag 15.5, D1 antag -5.9, TRHR ag 0.5, D1 PAM -5.4 and TRHR PAM 39.0*.
`CCOC(=O)C(O)(c1ccc(N=c2ccccn2C)cc1)C(F)(F)F` (stereo not given) gave D1 ag 4.8, D1 antag -12.2, TRHR ag 0.4, D1 PAM 7.5 and TRHR PAM 2.6.
`COC(=O)c1cc(C(O)(C(=O)OC)C(F)(F)F)c(/N=C/N(C)C)s1` (stereo not given) gave D1 ag 1.1, D1 antag -7.7, TRHR ag 0.2, D1 PAM -6.1 and TRHR PAM 39.3*.
For Oc1ccc(CC2CC3CCN2CC3)cc1O (stereo not given) the results were D1 ag -0.5, D1 antag -9.9, TRHR ag 0.4, D1 PAM -4.0 and TRHR PAM 3.6.
For Cc1ccc(S(=O)(=O)N(C)CCCC(=O)N2CCN(c3ccccn3)CC2)cc1 the results were D1 ag 2.8, D1 antag -10.7, TRHR ag -2.5, D1 PAM -7.3 and TRHR PAM -0.4.
Screening CCN(CC)c1ccc(N=Cc2c(O)n(Cc3ccco3)c(=O)[nH]c2=O)cc1 returned D1 ag 31.0*, D1 antag -2.5, TRHR ag 9.4, D1 PAM -1.6 and TRHR PAM 0.7.
Screening Cc1ccc2c(c1)C1CN(C)CCC1N2C(=O)Nc1cccc(C(F)(F)F)c1 (stereo not given) returned D1 ag 23.1, TRHR ag 2.1, D1 PAM -3.9 and TRHR PAM 8.6.
COCc1cc(OC(=O)N(C)C)nc2c1c(C)nn2C was read as D1 ag 0.4, D1 antag -1.7, TRHR ag 0.3, D1 PAM 0.1 and TRHR PAM -3.3.
CCN(CC)c1ccc(CNCCc2ccccc2F)cc1 was read as D1 ag 45.5*, D1 antag 21.6, TRHR ag 1.0, D1 PAM -5.8 and TRHR PAM 3.5.
For Cc1c(CC(=O)N2C[C@H]3C[C@@H](C2)c2cccc(=O)n2C3)c(=O)oc2c(C)c(O)ccc12 the results were D1 ag 1.5, D1 antag 4.2, TRHR ag 0.0, D1 PAM 1.4 and TRHR PAM -1.6.
For O=C(CN1CCCC1=O)Nc1ccccc1 the results were D1 ag 0.9, D1 antag -35.2*, TRHR ag 0.4, D1 PAM -2.7 and TRHR PAM 1.3.
NC(=O)c1ccc(N=Cc2c(O)n(Cc3ccco3)c(=O)[nH]c2=O)cc1 was read as D1 ag 3.7, D1 antag 4.3, TRHR ag 0.6, D1 PAM -0.7 and TRHR PAM -9.1.
`Clc1ccc2c(c1)C(OC1CN3CCC1CC3)c1ccccc1CS2` (stereo not given) gave D1 ag 34.9*, D1 antag -50.2*, TRHR ag 0.8, D1 PAM -8.2 and TRHR PAM 7.0.
`CN1CCN(c2nc(N)c(Br)c(Cl)n2)CC1` gave D1 ag 3.8, D1 antag -33.9*, TRHR ag 2.3, D1 PAM -2.4 and TRHR PAM -4.6.
